Assay results published in the supplement of paper PMC10681739.

What follows are sequences tested against RUNX1 (UniProt Q01196) (assay: RUNX1 binding intensity (PBM fluorescence), RUNX1 alone (arbitrary fluorescence units); higher = stronger binding). Conditions: RUNX1 concentration 2 nM; ETS1 concentration 0 nM.
Protocol: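 Cooperative gcPBM on 36-bp genomic probes with neighbouring ETS1 and RUNX1 sites. Recombinant human RUNX1 (2 nM) was incubated alone or with ETS1 (25 nM) and detected with anti-RUNX1 antibody plus Alexa488 secondary. Values are medians over 4 replicate spots; the RUNX1+ETS1 data were normalised to the RUNX1-only data. The probes sit in constant array flanks that are not printed.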
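Also: Full-length recombinant human RUNX1 bound to double-stranded 36-bp genomic probes on a high-density microarray, scored as Alexa488 fluorescence per spot via anti-RUNX1 antibody, median of four replicate spots.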

Chain of RUNX1 (Q01196 whole entry): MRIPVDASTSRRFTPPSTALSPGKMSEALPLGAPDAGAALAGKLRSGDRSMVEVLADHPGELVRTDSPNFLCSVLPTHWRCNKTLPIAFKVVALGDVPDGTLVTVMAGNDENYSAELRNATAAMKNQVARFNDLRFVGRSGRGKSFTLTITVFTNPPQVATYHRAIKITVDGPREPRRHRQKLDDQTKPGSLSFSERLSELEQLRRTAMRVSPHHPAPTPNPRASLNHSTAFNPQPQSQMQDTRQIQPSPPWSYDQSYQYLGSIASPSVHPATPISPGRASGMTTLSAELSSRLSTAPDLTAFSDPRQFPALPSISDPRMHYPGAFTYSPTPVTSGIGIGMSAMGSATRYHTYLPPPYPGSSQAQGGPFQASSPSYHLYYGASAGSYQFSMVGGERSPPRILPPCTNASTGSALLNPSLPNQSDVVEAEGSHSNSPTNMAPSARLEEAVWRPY

Row | Sequence | RUNX1 binding intensity
1 | GTGAATGAGGGGGAAGGAAGTGGTTTGGAAAAATAC | 949
2 | ACATTCTTCCGGTTGGACCTCCGCGGTCAGCGCTGT | 1110
3 | TTTCACTTCCGGCATGTTTTTCACCCACAGGGATAT | 1130
4 | CAGGGCACCTCCTACTTCCCCCCGCAGATAACTACC | 999
5 | GGTAAAGCAACAGGATGTGGGTGTCTGACTTACAAT | 700
6 | CCGGGTAGGATCCGGTTGCCTTTCTGCGGTGGAGGA | 848
7 | CTCAGGAATGCGGAAGTGCTCTGTGGGCACCCACCA | 707
8 | TGGGGCCCGGAAGCGCTGGCGCCTTGCGGCCAGAAG | 707
9 | GAAAACTAAGCAGGATGTGGTCTCGGCTGGAGCCTG | 657
10 | ACACCGGAAGCCCAACAGCATGCCGAGTAACCACCC | 864
11 | CCCTGCCATTTCCTGCCCAATACCGCGTATGCAACT | 1780
12 | CACCGACCGGAAGGGCCCCAAGGATCCCCGCAGCAG | 831
13 | GGAACAGGAAAAGCCTCCGGCAGCCCCTGCGGGCGG | 719
14 | GGCCGACGGGAAGTGTAGTCCGGCCTGCGGTCCGGG | 704
15 | GTCTTACTTCCTGTCCCCGCCCACCGCGACTGTCTT | 1740
16 | CTGTTTCCTGCCTTTGCTGTCTGTGACCGCATCAGT | 1310
17 | GAGCGCCCACTTCCTGTTTACCACCCAGCCTCTTCG | 1110
18 | AATGCCGGATATTGGTTCTGGTAAGCCACAAAAAAG | 836
19 | AATCCACCGGAAACACTTAGACGCCGCAACCCCAGT | 895
20 | GTGGCTATGGGAAGTGGGGTGCGGTTTCTGCCGGGG | 1340

Row | Sequence | RUNX1 binding intensity
21 | GCTTCTGAGGAAGTGCGTTCTGTGGGTAGGTGGAGT | 834
22 | GGGCAGCAGCAGACCGGAAACCACAGCCGACTAAGA | 1160
23 | AAACAGGAAATCACAGCAGCGTTGCGGAGTGGAGCA | 754
24 | GGGCTATTGTTTCCTCCCCCATGTGACCACAGCCTC | 994
25 | CCGCTTCCGGCCTTCGCCCGGCTTACCCGCGTCGCA | 1070
26 | TTGAGGGGAAGGGGAGGAAGTGGTCATTGGAACTTG | 776
27 | GCCTGAAGGACTTCCGGGAACCGCAAAGCACGGTGT | 1500
28 | GTATGGGAAGTGATCTGGCTGCAAACCGCAAGAGAG | 4520
29 | ACACCCCAGGCAGGATGTGGTAGGGGTTGCCCCAGA | 741
30 | TGGCTTTGCAGAAGGAAGCTGTGGTTTCTGGTCTTC | 869
31 | TTGTCACGTCCGGCACGCCGCGAACCGCAAGGAACC | 1270
32 | ACTTGACTTCCTGTGGGGTGTGTGGTGTCTGCACTT | 798
33 | TGGGAACTTCCTGTGGAGGAGTGCATTGTGGGACTT | 686
34 | CAGGCCTTTCCTGCTATCGTTTGTGGTTTGAGCAGT | 1940
35 | ACTGCTTGATTTTCAGGAAGTGGTAAAGTGGCAGGT | 782
36 | GCGGAGCGAGCGGCCGGATGCGGTCACCATAGAGAC | 917
37 | ACCATAAGGACCGGAAGCAGAGACCACACTGGTGCT | 831
38 | AAAACAAGGACTTCCGCCTCCCTGCGGTCCCTCCCC | 894
39 | CAGCAAAAGGCAGGATGTGGTTAAAACTGTGCTCTG | 1110
40 | GCTAAGGTGAAAGGAAGTGGGTTTTGTCTTTTTTTT | 854
